Data on ten compounds can be found in PubChem BioAssay.

Structures are written as SMILES. Several values for one entry are separate records, joined by “and”; a condition that tells them apart may be missing. Equal values may be shown once. A number with no mark means an inactive call. Some of the results follow. Activity calls are given as the source filed them.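 How the source made its calls, unless noted: active means inhibition above the mean over all tested compounds plus 3 SD, which no compound reached; inactive means the rest.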

Assay [1] concerns the target Glutathione S-transferase omega-1 (Homo sapiens) (UniProt P78417). The assay can be described thus: recombinant GSTO1 blockers, retest – biochemical, fluorescence polarization, triplicate, counter-screen for RBBP9 inhibitor project, confirmation (AID 2176;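 active means inhibition above the primary screen's cutoff, its mean inhibition plus 3 SD, cut at about 35% in these data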;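 further: loss of polarization as inhibitors block binding of rhodamine sulfonate ester activity probe; 0% = GSTO1 with DMSO and 100% = wells lacking GSTO1 enzyme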). The settings on record: recombinant GSTO1, probe fluorescence polarization; at 5.96 µM; active compounds read high.
Assay [2] relates to HIV-1 integrase (multimerization). Briefly: stimulation of HIV-1 integrase oligomerization – biochemical, TR-FRET, counter-screen for LEDGF/p75 integration inhibitor project (AID 1053131; in the data active means activation above about 8.9%). The note with it: TR-FRET HIV-1 integrase multimerization, at 7.7 µM, active compounds read high. For orientation: TR-FRET usually uses a lanthanide donor and a delayed reading to cut background.
Assay [3] in a line: compounds disturbing TR-FRET signal readout – biochemical, HIV-1 IN multimerization, artefact control for LEDGF/p75-dependent integration inhibitor project, confirmation (AID 1053135).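 Further: 0% = integrase with antibodies and DMSO and 100% = antibodies without integrase.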 The note with it: TR-FRET optical interference counterscreen, at 7.7 µM, active compounds read high.
For assay [4], the system named is HIV-1 integrase / human LEDGF/p75 complex. The assay can be described thus: blockers of LEDGF/p75-dependent integrase activity – biochemical, TR-FRET, confirmation (AID 1053136; in the data active means inhibition above about 14%). The note with it: TR-FRET LEDGF/p75-dependent HIV-1 integration, at 3.7 µM, active compounds read high.
The target in assay [5] is Bcl-2-like protein 1 (Homo sapiens) (UniProt Q07817). The assay can be described thus: Bcl-xL BH3-peptide displacement, hit confirmation – biochemical, fluorescence polarization, counter-screen for MCL1 inhibitor project (AID 2166;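 active means inhibition above a cutoff equal to the mean inhibition of all tested compounds plus 3 SD, cut at about 30% in these data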). The note with it: GST-Bcl-xL / FITC-Bim BH3 peptide FP binding; at 10.9 µM; active compounds read high.
Assay [6] deals with Induced myeloid leukemia cell differentiation protein Mcl-1 (Homo sapiens) (UniProt Q07820). The assay can be described thus: MCL1-BIM peptide interaction disruptors – biochemical, fluorescence polarization, triplicate, confirmation (AID 2168;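 active means inhibition above the average of all tested compounds plus 3 SD, cut at about 40% in these data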;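 further: 0% = DMSO wells and 100% = unlabeled Bim-BH3 control peptide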). The settings on record: GST-MCL1 / FITC-Bim-BH3 fluorescence polarization; at 10.9 µM; active compounds read high. In general terms: Fluorescence polarisation rises when a labelled molecule tumbles more slowly, as on binding a larger partner.

The nature of assay [7]: BSA probe fluorescence interference – biochemical, TAMRA-labeled BSA, counter-screen for TCR-CD3 interaction inhibitor project (AID 652035; in the data active means inhibition above about 23%;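 further: 0% = buffer low control and 100% = reference high control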). The note with it: TAMRA-labeled BSA probe fluorescence counterscreen; at 9.4 µM; active compounds read high. Background: Counterscreens check selectivity or assay interference.
Assay [8] has as its system T-cell receptor (TCR)-CD3 interaction, human. The assay can be described thus: blockers of TCR binding to CD3 – biochemical, fluorescence, TAMRA-labeled TCR probe, confirmation (AID 652036; in the data active means inhibition above about 19%). The settings on record: TAMRA-labeled TCR probe fluorescence binding assay; at 9.4 µM; active compounds read high.
Assay [9] in a line: potentiators of IFN-gamma STAT1 reporter activity – cell-based, HTS, luciferase reporter, confirmation (AID 1262;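 active means activation above a set limit carried over from the earlier primary STAT1 screen, cut at about 140% in these data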;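 further: simple ratio to median IFN-gamma plus DMSO wells so 0% means no light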). The note with it: NIH 3T3 STAT1-luciferase reporter, IFN-gamma potentiation, luminescence; at 5.7 µM; active compounds read high; 100% = IFN-gamma EC80 alone, no compound.
A short description of assay [10]: enhancement of NF-kB transcriptional signalling – cell-based, HEK293T, luciferase luminescence, TNF-alpha, counter-screen for STAT1 activator project (AID 1306;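 active means activation above the mean of solvent-only control wells plus 3 SD, set per campaign, cut at about 130% in these data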;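 further: TNF-alpha given at a submaximal dose yielding about 80% of full reporter signal; values are well signal over median control so 100% means no change and 0% no light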). The settings on record: HEK293T NF-kB luciferase reporter, TNF-alpha stimulated, at 5.7 µM, active compounds read high, 100% = TNF-alpha with vehicle only.
Assay [11] addresses Signal transducer and activator of transcription 3 (Homo sapiens) (UniProt P40763). The assay can be described thus: enhancers of IL-6 STAT3 transcription – U3A cells, luciferase, luminescence, counter-screen for STAT1 activator project, confirmation (AID 1316;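 active means activation above the solvent-only control well mean plus 3 SD, set per plate batch, cut at about 110% in these data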;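 further: 0% = no luminescence and 100% = median IL-6 plus DMSO wells; higher means more STAT3 reporter activation so hits are non-selective activators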). The note with it: U3A cells STAT3-luciferase reporter, IL-6, luminescence; at 5.7 µM; active compounds read high; 100 = IL-6 alone, no compound effect; cells lack STAT1.

The target in assay [12] is Serine protease HTRA1 (Homo sapiens) (UniProt Q92743). The assay can be described thus: confirming inhibition of human HTRA1 – biochemical, fluorescence polarization, confirmation (AID 540248;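 active means mean inhibition over three repeats above a set limit taken from the earlier primary screen, cut at about 37% in these data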;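 further: 0% = HTRA1 with DMSO and 100% = wells lacking HTRA1; inhibitors block probe binding so polarization drops and inhibition rises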). The note with it: recombinant HTRA1, FP-rhodamine activity-based probe, at 5.96 µM, active compounds read high.
Assay [13] can be described thus: reduced OD of T4-infected AddAB+ E. coli – absorbance, E. coli V3065, T4 phage, triplicate, AddAB inhibitor project, confirmation (AID 488942;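 active means mean inhibition above a set limit taken from the earlier primary screen, cut at about 13% in these data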;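 further: higher means less bacterial growth since AddAB block lets phage replicate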). The settings on record: E. coli V3065 expressing H. pylori AddAB, at 11.9 µM, active compounds read high, T4 phage with gene 2 nonsense mutations.
Assay [14] can be described thus: reduced OD of phage-infected RecBCD+ V66 E. coli – absorbance, mutant T4 phage, counter-screen for AddAB inhibitor project (AID 488955;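 active means mean inhibition above the mean of solvent-only control wells plus 3 SD, cut at about 4% in these data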;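 further: optical density read after an 18 h incubation at 37 °C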). The settings on record: OD growth, at 11.9 µM, active compounds read high.
Assay [15] is described as follows: bacterial growth inhibitors – absorbance, counter-screen for AddAB inhibitor project, confirmation (AID 488956; in the data active means inhibition above about 25%). The note with it: bacterial viability, absorbance (AddAB counterscreen); at 11.9 µM; active compounds read high.
A short description of assay [16]: reduced OD of V66 E. coli with T4 gene 2 phage – absorbance, RecBCD inhibitor project, confirmation (AID 651982;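 active means mean inhibition over triplicates exceeding the hit threshold derived in the original primary screen, cut at about 11% in these data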). The settings on record: E. coli V66 + T4 2- phage, growth OD; at 11.9 µM; active compounds read high.
Assay [17] is described as follows: bacterial growth inhibition – absorbance, high throughput, counter-screen for RecBCD inhibitor project (AID 651983; in the data active means inhibition above about 20%;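 further: E. coli strain V66 grown with compound alone and no phage infection; 0% = bacteria with DMSO vehicle only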). The settings on record: E. coli viability, absorbance (OD) growth; at 11.9 µM; active compounds read high.
Assay [18] can be described thus: reduced optical density, T4-challenged addAB+ bacteria – absorbance, E. coli V3065, T4 phage, counter-screen for RecBCD inhibitor project, confirmation (AID 651984;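 active means mean inhibition above the solvent-only control wells' mean plus 3 SD, cut at about 22% in these data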;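 further: higher means less bacterial growth from phage killing when AddAB is blocked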). The note with it: E. coli expressing H. pylori AddAB + T4 phage, OD growth; at 11.9 µM; active compounds read high; gene 2 mutant T4, recBCD-deleted host.
For assay [19], the target named is Nuclear receptor coactivator 3 (Homo sapiens) (UniProt Q9Y6Q9). Briefly: NCOA3 GAL4-fusion reporter inhibition – cell-based, luminescence, quadruplicate, confirmation (AID 588792;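 active means mean inhibition over 43.08%, the solvent-only control mean plus 3 SD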;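 further: 0% = DMSO treated cells and 100% = gossypol at 36 µM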). The settings on record: HEK293 GAL4-SRC3 luciferase reporter, at 3.6 µM, active compounds read high.
The subject of assay [20] is transactivating tegument protein VP16 (Human herpesvirus 1), Gal4-VP16 luciferase reporter. The assay can be described thus: repression of VP16-driven luciferase reporter – cell-based, luminescence, high throughput, counter-screen for SRC3 inhibitor project (AID 588794; in the data active means inhibition above about 30%). The settings on record: mammalian cells, at 3.6 µM, active compounds read high.
For assay [21], the target named is Nuclear receptor coactivator 1 (Homo sapiens) (UniProt Q15788). The assay can be described thus: NCOA1 GAL4-fusion reporter inhibition – cell-based, luminescence, quadruplicate, confirmation (AID 588820;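 active means mean inhibition above 46.68%, the untreated control wells mean plus 3 SD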;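 further: 0% = DMSO wells and 100% = gossypol 36 µM treated wells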). The settings on record: HEK293 GAL4-SRC1 luciferase reporter, at 3.6 µM, active compounds read high.
Assay [22] in a line: repression of VP16-driven luciferase reporter – cell-based, luminescence, high throughput, counter-screen for SRC1 inhibitor project (AID 588824; in the data active means inhibition above about 25%). The note with it: cell-based VP16 transactivation luciferase luminescence; at 3.6 µM; active compounds read high.
For assay [23], the target named is Photoreceptor-specific nuclear receptor (Homo sapiens) (UniProt Q9Y5X4). Briefly: retest of NR2E3-NCOR disrupting agonists – cell-based, luminescence, CHO-S two-hybrid, confirmation (AID 624378;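 active means average inhibition above a cutoff equal to the mean inhibition of all tested compounds plus one SD, cut at about 70% in these data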;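 further: 0% = DMSO in NR2E3 cells and 100% = DMSO in cells lacking NR2E3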). The settings on record: CHO-S mammalian two-hybrid NR2E3-NCOR, luciferase luminescence; at 3.98 µM; active compounds read high.
The nature of assay [24]: nonselective effects on VP16 transactivation – cell-based, luminescence, CHO-S, high throughput, counter-screen for NR2E3 agonist project, confirmation (AID 624379;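 active means mean inhibition above a cutoff equal to the average over all tested compounds plus one standard deviation, cut at about 70% in these data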;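 further: 0% = DMSO with VP16-transfected cells and 100% = DMSO with cells lacking VP16; higher means less reporter light so more repression of VP16 activity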). The settings on record: CHO-S GAL4-VP16 luciferase reporter, at 3.98 µM, active compounds read high.
Assay [25] is described as follows: VP16-driven transactivation reporter suppression – cell-based, luminescence, HEK293, counter-screen for COUP-TFII antagonist project (AID 687007; in the data active means inhibition above about 13%). The settings on record: HEK293 Gal4-VP16 luciferase reporter, at 8.5 µM, active compounds read high.
For assay [26], the target named is COUP transcription factor 2 (Homo sapiens) (UniProt P24468). Briefly: retest of COUP-TFII reporter suppressors – cell-based, luciferase reporter, HEK293, triplicate, confirmation (AID 687008;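 active means mean inhibition over three repeats above a set limit taken from the earlier primary screen, cut at about 38% in these data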;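 further: 100% = cells given the luciferase reporter alone without the COUP-TF2 vector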). The note with it: HEK293 NGFI-A luciferase reporter, luminescence; at 8.5 µM; active compounds read high.
The nature of assay [27]: StAR promoter reporter inhibitors, counter-screen for LRH-1 inverse agonist project, cell-based, luminescence, high throughput (AID 651611; in the data active means inhibition above about 28%). The settings on record: StAR promoter luciferase reporter counterscreen, at 3.6 µM, active compounds read high.
Assay [28] has as its target Nuclear receptor subfamily 5 group A member 2 (Homo sapiens) (UniProt O00482). The assay can be described thus: NR5A2 activity suppression in reporter cells – cell-based, luminescence, confirmation (AID 651613; in the data active means inhibition above about 42%;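 further: HEK293T cells co-transfected with LRH-1 and StAR promoter luciferase reporter; 0% = vehicle wells and 100% = parental cells lacking receptor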). The settings on record: cell-based LRH-1 luciferase reporter, inverse agonism; at 3.6 µM; active compounds read high.
Assay [29] concerns the target Steroidogenic factor 1 (Homo sapiens) (UniProt Q13285). Briefly: inverse agonism at SF1 nuclear receptor – cell-based, luminescence, high throughput, counter-screen for LRH-1 inverse agonist project (AID 651614; in the data active means inhibition above about 44%;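 further: cells cotransfected with StAR promoter reporter and SF1 expression vector; 0% = vehicle on cells with receptor and 100% = vehicle on cells lacking receptor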). The note with it: cell-based SF1 luciferase reporter, at 3.6 µM, active compounds read high.
Assay [30] in a line: compounds suppressing VP16-driven luciferase signal – cell-based, luminescence, high throughput, counter-screen for LRH-1 inverse agonist project (AID 651615; in the data active means inhibition above about 33%). The note with it: Gal4-VP16 luciferase reporter cells, at 3.6 µM, active compounds read high.
Assay [31] deals with (Lyso)-N-acylphosphatidylethanolamine lipase (Mus musculus) (UniProt Q8VD66). The assay can be described thus: mouse ABHD4 hydrolase blockers, triplicate – biochemical, fluorescence polarization, confirmation (AID 720658;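 active means mean inhibition across replicates above the hit cutoff set in the primary screen, cut at about 30% in these data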;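 further: 0% = wild-type ABHD4 with DMSO and 100% = catalytically dead S159A mutant with DMSO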). The note with it: purified mABHD4, FP-Rh probe fluorescence polarization; at 8.92 µM; active compounds read high.
Sequence of (Lyso)-N-acylphosphatidylethanolamine lipase (Mus musculus) (Q8VD66 whole entry, looked up): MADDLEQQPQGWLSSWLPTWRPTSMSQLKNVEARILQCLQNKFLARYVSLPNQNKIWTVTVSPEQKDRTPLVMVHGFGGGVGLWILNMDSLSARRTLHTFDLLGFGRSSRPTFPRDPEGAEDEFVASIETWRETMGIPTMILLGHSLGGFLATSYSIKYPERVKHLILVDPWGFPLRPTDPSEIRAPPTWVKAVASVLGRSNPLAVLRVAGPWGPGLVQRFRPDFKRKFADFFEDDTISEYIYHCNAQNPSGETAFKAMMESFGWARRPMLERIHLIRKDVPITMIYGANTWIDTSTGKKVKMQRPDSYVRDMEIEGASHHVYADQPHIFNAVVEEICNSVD

Sequence of Steroidogenic factor 1 (Homo sapiens) (Q13285 whole entry, looked up, the tested form may be a part): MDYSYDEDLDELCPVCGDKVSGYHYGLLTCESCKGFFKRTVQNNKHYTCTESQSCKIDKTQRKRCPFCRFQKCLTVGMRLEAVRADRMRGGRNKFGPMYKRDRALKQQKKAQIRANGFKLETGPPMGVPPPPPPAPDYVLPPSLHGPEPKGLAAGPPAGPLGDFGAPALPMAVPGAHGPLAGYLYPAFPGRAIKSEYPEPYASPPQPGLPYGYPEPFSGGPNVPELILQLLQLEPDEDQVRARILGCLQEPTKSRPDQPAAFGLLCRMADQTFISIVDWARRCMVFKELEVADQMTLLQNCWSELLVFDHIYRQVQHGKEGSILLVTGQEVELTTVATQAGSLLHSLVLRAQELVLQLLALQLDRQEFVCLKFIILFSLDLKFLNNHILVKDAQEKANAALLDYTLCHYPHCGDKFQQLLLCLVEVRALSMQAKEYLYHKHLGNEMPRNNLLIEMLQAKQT
Sequence of Nuclear receptor subfamily 5 group A member 2 (Homo sapiens) (O00482 whole entry, looked up): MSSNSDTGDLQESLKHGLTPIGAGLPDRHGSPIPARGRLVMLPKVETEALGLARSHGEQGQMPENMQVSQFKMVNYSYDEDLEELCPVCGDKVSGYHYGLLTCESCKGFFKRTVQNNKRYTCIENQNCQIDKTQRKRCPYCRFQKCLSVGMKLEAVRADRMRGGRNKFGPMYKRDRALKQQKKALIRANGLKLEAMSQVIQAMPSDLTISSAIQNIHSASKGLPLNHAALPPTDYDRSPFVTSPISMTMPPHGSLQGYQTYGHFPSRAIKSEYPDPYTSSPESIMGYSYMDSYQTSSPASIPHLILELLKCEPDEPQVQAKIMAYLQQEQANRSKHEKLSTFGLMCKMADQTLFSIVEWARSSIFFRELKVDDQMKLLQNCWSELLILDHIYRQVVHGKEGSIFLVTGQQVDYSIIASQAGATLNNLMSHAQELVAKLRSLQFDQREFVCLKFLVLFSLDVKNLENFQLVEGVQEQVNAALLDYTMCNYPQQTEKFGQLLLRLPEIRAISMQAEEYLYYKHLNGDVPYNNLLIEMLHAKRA
Sequence of Nuclear receptor coactivator 1 (Homo sapiens) (Q15788 whole entry, looked up, the tested form may be a part): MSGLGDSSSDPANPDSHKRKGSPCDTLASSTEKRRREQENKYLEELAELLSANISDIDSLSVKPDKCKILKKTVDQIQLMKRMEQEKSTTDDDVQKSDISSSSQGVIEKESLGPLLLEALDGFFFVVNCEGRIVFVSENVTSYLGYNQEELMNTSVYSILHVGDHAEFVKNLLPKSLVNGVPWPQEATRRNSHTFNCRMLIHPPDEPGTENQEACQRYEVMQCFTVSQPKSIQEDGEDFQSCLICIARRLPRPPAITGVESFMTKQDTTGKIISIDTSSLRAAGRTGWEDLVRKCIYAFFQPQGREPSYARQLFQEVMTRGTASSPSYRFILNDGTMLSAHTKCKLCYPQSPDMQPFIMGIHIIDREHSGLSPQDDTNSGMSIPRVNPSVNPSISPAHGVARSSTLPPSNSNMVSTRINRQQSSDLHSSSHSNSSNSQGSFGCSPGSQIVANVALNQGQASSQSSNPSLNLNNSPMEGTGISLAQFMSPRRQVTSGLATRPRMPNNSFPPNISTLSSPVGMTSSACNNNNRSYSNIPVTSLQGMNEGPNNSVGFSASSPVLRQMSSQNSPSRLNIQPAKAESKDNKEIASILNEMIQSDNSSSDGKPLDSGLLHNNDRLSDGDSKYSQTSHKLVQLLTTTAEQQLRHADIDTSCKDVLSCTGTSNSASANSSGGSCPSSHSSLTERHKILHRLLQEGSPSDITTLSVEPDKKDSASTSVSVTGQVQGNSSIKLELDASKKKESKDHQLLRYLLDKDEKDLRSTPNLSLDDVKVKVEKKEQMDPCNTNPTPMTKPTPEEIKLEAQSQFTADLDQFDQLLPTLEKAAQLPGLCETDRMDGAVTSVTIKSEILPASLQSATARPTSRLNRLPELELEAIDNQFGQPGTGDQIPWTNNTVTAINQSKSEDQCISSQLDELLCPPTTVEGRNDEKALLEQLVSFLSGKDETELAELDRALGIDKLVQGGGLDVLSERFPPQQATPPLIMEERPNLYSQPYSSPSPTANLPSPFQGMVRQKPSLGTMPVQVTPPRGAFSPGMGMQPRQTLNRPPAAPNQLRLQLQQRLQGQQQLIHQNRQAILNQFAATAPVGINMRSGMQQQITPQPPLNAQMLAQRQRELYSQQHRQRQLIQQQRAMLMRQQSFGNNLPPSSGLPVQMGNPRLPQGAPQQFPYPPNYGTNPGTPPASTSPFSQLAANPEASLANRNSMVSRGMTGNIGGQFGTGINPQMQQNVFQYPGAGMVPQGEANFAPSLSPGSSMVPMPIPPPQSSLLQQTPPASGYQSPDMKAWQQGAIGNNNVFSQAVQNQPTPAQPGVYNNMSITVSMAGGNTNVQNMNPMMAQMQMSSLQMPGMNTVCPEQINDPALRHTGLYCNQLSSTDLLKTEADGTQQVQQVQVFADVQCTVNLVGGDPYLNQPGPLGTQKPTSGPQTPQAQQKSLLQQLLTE
Sequence of Glutathione S-transferase omega-1 (Homo sapiens) (P78417 whole entry, looked up): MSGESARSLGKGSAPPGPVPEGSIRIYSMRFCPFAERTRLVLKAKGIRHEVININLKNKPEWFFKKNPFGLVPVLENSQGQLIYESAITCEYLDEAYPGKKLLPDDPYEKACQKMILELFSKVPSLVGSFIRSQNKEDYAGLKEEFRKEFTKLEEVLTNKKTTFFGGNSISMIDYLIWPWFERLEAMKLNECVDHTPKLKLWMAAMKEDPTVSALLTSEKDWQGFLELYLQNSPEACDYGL
Sequence of Induced myeloid leukemia cell differentiation protein Mcl-1 (Homo sapiens) (Q07820 whole entry, looked up): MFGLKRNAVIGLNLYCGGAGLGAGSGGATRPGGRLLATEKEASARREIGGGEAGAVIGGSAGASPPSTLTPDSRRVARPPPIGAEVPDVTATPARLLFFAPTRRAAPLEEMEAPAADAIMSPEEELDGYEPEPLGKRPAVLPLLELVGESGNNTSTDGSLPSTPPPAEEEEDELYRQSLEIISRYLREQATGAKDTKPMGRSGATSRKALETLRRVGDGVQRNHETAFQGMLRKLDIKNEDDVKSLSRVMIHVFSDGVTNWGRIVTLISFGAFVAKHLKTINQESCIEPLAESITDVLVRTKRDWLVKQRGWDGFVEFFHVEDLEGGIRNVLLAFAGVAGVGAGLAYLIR
Sequence of COUP transcription factor 2 (Homo sapiens) (P24468 whole entry, looked up): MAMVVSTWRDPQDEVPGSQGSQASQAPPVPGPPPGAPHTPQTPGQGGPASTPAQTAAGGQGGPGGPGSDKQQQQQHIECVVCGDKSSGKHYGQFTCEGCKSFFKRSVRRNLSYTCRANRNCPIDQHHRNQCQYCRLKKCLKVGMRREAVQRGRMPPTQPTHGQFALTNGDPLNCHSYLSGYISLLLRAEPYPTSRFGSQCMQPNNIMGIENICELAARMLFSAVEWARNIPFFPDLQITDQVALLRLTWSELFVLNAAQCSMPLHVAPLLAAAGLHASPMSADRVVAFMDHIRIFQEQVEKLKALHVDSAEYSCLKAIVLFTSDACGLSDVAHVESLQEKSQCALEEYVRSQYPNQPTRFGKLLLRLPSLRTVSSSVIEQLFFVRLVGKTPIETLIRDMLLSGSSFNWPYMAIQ
Sequence of Bcl-2-like protein 1 (Homo sapiens) (Q07817 whole entry, looked up): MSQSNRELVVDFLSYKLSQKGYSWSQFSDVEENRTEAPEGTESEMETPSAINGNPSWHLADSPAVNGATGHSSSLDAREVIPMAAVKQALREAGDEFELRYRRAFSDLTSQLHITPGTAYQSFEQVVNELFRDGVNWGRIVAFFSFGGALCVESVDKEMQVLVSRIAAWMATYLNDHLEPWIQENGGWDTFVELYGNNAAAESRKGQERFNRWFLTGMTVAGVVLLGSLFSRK
Sequence of Photoreceptor-specific nuclear receptor (Homo sapiens) (Q9Y5X4 whole entry, looked up): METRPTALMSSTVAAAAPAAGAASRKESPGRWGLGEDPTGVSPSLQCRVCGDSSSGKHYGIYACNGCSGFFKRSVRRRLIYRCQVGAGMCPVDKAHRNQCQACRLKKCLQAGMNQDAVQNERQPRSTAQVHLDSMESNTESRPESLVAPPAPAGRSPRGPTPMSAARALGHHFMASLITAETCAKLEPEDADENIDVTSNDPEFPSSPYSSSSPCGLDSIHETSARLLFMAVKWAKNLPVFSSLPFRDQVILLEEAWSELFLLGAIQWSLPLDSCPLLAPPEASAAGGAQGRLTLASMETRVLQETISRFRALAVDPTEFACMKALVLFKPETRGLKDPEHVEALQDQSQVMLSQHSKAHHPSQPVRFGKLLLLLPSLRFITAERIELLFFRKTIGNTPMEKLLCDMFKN

One may read the inhibition as the change of the read-out against control, counted positive when it falls. Turning to `COc1ccc(S(=O)(=O)/N=C2\C=C(NS(=O)(=O)c3ccccc3)C(=O)c3ccccc32)cc1`, the inhibition was 72.9% (active) in assay [1], 10% in [3] and 5.95% in assay [4]. Moreover, the activation in assay [2] is -2.79%.

Take `CN(C)/C=C/C(=O)c1cnc2sccn2c1=O`: the activation in [2] was 0.96%. The inhibition in assay [3] is -3.51%; in assay [4] it was 1.19%.

Regarding `CN(C(=O)COC(=O)c1cc(-c2ccco2)nc2ccccc12)C1CCS(=O)(=O)C1` (stereo not given), the inhibition in assay [5] was 34.6% (active); in assay [6], 95.6% (active); in assay [1], 38.5% (active); in assay [7] it was 3.94%; in [8] it was 28.1% (active); in [3], -121%. Besides, the inhibition in assay [4] is 53.3% (active). Besides, the activation in [2] is 24.1% (active).

Take `COc1ccc(S(=O)(=O)N2CCCCC2)cc1C(=O)NC1CCS(=O)(=O)C1` (stereo not given): in assay [2], the activation was -2.17%. Besides, the inhibition in assay [3] is 10.9%; in [4], -3.25%.

Turning to `CC1CN/C(=C\C(=O)c2ccc(Br)cc2)C(=O)N1` (stereo not given), the activation (% of control) is 250% (active) in assay [9], 117% in assay [10] and 87.3% in [11].

As for `NNc1cccc(C=Cc2ccccc2)cc1=O`, the inhibition in assay [12] is 47.8% (active); in assay [3] it was -47.7%; in [4] it was 33.8% (active). The activation in assay [2] was 13.3% (active).

Consider `CO/N=C(\C(=O)N[C@@H]1C(=O)N2C(C(=O)O)=C(COC(C)=O)CS[C@H]12)c1csc(N)n1` (stereo in doubt), for which the inhibition in assay [13] was 99.2% (active) and 97% (active); in assay [14] it was 99.5% (active) and 97.6% (active); in assay [15] it was 99.6% (active) and 98.1% (active); in assay [16], 100% (active) and 96.2% (active) and 102% (active); in assay [17], 102% (active) and 97.1% (active) and 103% (active); in assay [18], 102% (active) and 96.3% (active). Also, the inhibition in assay [3] is -1.28%; in assay [4] it was 42.8% (active). Further, the activation in assay [2] is 0.25%.

As to `COc1ccc2c(c1)c(=Cc1ccc(N(C)C)cc1)c1cc(-c3ccccc3)[n+](C)n12`, the inhibition in [19] was 68.3% (active); in assay [20], 82% (active); in assay [21] it was 69.4% (active); in assay [22], 83.8% (active); in [23], 99% (active); in [24] it was 81.4% (active). For the same compound, the inhibition in assay [25] is 40.1% (active); in assay [26], 86.4% (active); in assay [3], -22.4%; in [4], -6.4%. Moreover, in assay [2], the activation is 6.29%.

With `NC1=CC(=O)C(=O)c2cccnc21`, the inhibition is 24.5% in [12]; 35.9% (active) in [27]; 47.5% (active) in assay [28]; 45.5% (active) in [29]; 8.35% in assay [30]; 6.36% in assay [7]. For the same compound, the inhibition in assay [8] is 11.5%; in [31], 68.3% (active); in assay [3], -160%; in [4], 79.9% (active). The activation in assay [2] is 45.1% (active).

Consider `COc1ccc2[nH]c3c(C)c4cc[n+](C)cc4c(C)c3c2c1`, for which the inhibition in assay [21] is 27.3%; in assay [22] it was 45% (active); in [27], 49.8% (active); in [28] it was 103% (active); in assay [29], 51.9% (active); in assay [30] it was 75% (active). Besides, the inhibition in assay [3] was -47.7%; in assay [4], 42.7% (active). Moreover, in [2], the activation is 9.5% (active).
